{"source": "PubChem BioAssay AID588719", "about": "(Southern Research Specialized Biocontainment Screening …, 2011)", "note": "Out of some 1,500 compounds screened, about 920 (61%) were called active. No rule for the calls is given here. The set was probably picked from earlier hits. The list shows a part of the results. Results with a measured potency or affinity are listed apart."}
{"test": "Vero 76 cell cytotoxicity, dose response, cytotoxicity control for VEEV inhibitor project (AID 588719)", "conditions": "Vero 76 cells viability, cytotoxicity counter-screen; series mostly up to 25 µM"}
{"smiles": "OCC1(CCOc2ccccc2)CCN(Cc2nc3ccc(F)cc3[nH]2)CC1", "outcome": "inactive"}
{"smiles": "COc1ccc(S(=O)(=O)N2CCC(C(=O)N[C@@H](C)C(=O)NCc3ccc(F)cc3)CC2)cc1", "outcome": "inactive"}
{"smiles": "CCCN1C(=O)c2ccccc2NC1c1ccc(OC)cc1O", "note": "(centres undefined)", "outcome": "inactive"}
{"smiles": "COc1ccc(C(=O)/C=C/C(=O)N(CC(=O)NC2CCCCC2)Cc2ccccc2OC)c(O)c1", "outcome": "inactive"}
{"smiles": "CCN1CCN(Cc2nc3ccc([N+](=O)[O-])cc3c(=O)n2-c2ccccc2F)CC1", "outcome": "inactive"}
{"smiles": "Cc1onc(C(=O)Nc2cccc(C(F)(F)F)c2)c1[N+](=O)[O-]", "outcome": "inactive"}
{"smiles": "CC1(NS(=O)(=O)c2ccc(Cl)s2)CCS(=O)(=O)C1", "note": "(centres undefined)", "outcome": "inactive"}
{"smiles": "C/C(=N/OCO/N=C(\\C)c1ccccc1)c1ccccc1", "outcome": "inactive"}
{"smiles": "O=S(=O)(Nc1nc2ccccc2nc1NCc1ccco1)c1ccc(F)cc1", "outcome": "inactive"}
{"smiles": "O=S(=O)(c1ccc(Cl)cc1)N1CCN(C(=S)Nc2ccccc2F)CC1", "outcome": "inactive"}
{"smiles": "CCC1CCCCN1S(=O)(=O)c1ccc(NC(=O)c2nc(S(C)(=O)=O)ncc2Cl)cc1", "note": "(centres undefined)", "outcome": "inactive"}
{"smiles": "CC(C)(C)OC(=O)[C@H](Cc1ccccc1)NC(=O)c1nc[nH]c1C(=O)N1CCN(C(=O)OC(C)(C)C)CC1", "outcome": "inactive"}
{"smiles": "C[C@@H](NC(=O)c1nc[nH]c1C(=O)N1CCN(C(=O)OC(C)(C)C)CC1)c1ccccc1", "outcome": "inactive"}
{"smiles": "CCn1c2ccccc2c2cc(NC(=O)c3ccc(=O)oc3)ccc21", "outcome": "inactive"}
{"smiles": "CN(C)CCOCCOc1ccc(Cl)cc1C(C)(C)C", "outcome": "inactive"}
{"smiles": "O=c1cc(-c2ccccc2)nc(/C=C/c2ccccc2)[nH]1", "outcome": "inactive"}
{"smiles": "Cc1nonc1OC(C)CNCCNc1ccc([N+](=O)[O-])cc1", "note": "(centres undefined)", "outcome": "inactive"}
{"smiles": "COc1ccc(-n2c(CN3CCC(C(N)=O)CC3)nc3ccc([N+](=O)[O-])cc3c2=O)c(OC)c1", "outcome": "inactive"}
{"smiles": "CCn1cc(C(=O)O)c(=O)c2cc(F)c(N3CCN(C(=S)NC(=O)c4ccc(F)cc4)CC3)cc21", "outcome": "inactive"}
{"smiles": "S=c1[nH]nc(-c2ccccn2)n1/N=C/c1ccc(-c2ccccc2Br)o1", "outcome": "inactive"}
{"smiles": "O=C(O)c1cccnc1Nc1ccc(Cl)cc1", "outcome": "inactive"}
{"smiles": "O=C(Nc1ccc(Cl)cc1C(=O)c1ccccn1)c1ccccc1", "outcome": "inactive"}
{"smiles": "Cc1cc(C(=O)Cn2nnc3ccccc3c2=O)c(C)n1-c1ccccc1F", "outcome": "inactive"}
{"smiles": "Cc1ccc(C)c(-n2cc(CNC(C)Cn3cncn3)c(-c3ccccc3)n2)c1", "note": "(centres undefined)", "outcome": "inactive"}
{"smiles": "O=C(N/N=C(\\CC(=O)c1cccs1)C(F)(F)F)c1ccncc1", "outcome": "inactive"}
{"smiles": "CCOC(=O)c1oc2ccc(S(=O)(=O)n3nc(-c4ccc(C)cc4)cc3N)cc2c1C", "outcome": "inactive"}
{"smiles": "COc1ccccc1/C=C/C(=O)c1ccc(NC(C)=O)cc1", "outcome": "inactive"}
{"smiles": "CC(=O)Nc1ccc(S(=O)(=O)Nc2nc(C)nc3sc4c(c23)CCC4)cc1", "outcome": "inactive"}
{"smiles": "CCOC(=O)c1c(CSC(=N)N)n(-c2ccccc2)c2cc(Br)c(OC(C)=O)cc12", "outcome": "inactive"}
{"smiles": "CC(C)=CCN1CCN(Cc2cccc3nccnc23)CC1CCO", "note": "(centres undefined)", "outcome": "inactive"}
{"smiles": "Cc1ccc(/C([O-])=C(/C(=S)Nc2ccc(SC(F)F)cc2)[n+]2ccccc2)cc1[N+](=O)[O-]", "outcome": "inactive"}
{"smiles": "Cc1ccc(/C=N/NC(=O)C[n+]2ccccc2)s1", "outcome": "inactive"}
{"smiles": "Cc1ccc(NC(=O)NCc2ccc3[nH]c(C)cc3c2)cc1", "outcome": "inactive"}
{"smiles": "COc1cc(/C=C/C(=O)c2c(O)ccc3c(C)cc(=O)oc23)ccc1O", "outcome": "inactive"}
{"smiles": "Cc1ccc(/C=C/c2onc(C)c2S(=O)(=O)N2CCC(C(=O)N3CCN(C)CC3)CC2)cc1", "outcome": "inactive"}
{"smiles": "O=C(NC(Cc1c[nH]c2ccccc12)C(=O)Nc1ccc(F)cc1)c1cccs1", "note": "(centres undefined)", "outcome": "inactive"}
{"smiles": "S=c1[nH]nc(-c2ccccc2)n1/N=C/c1ccc(-c2ccccc2Cl)o1", "outcome": "inactive"}
{"smiles": "Cc1ccc(NC(=O)c2ncn(CCCNCC3CCCCC3)n2)cc1C", "outcome": "inactive"}
{"smiles": "CCOc1ccccc1NC(=O)c1cc(S(=O)(=O)NCc2ccco2)ccc1F", "outcome": "inactive"}
{"smiles": "CN1CCc2cccc3c2[C@H]1Cc1ccc(O)c(O)c1-3", "outcome": "inactive"}
{"smiles": "COc1ccc2cc(-c3cc(C(=O)O)c4ccccc4n3)ccc2c1", "outcome": "inactive"}
{"smiles": "CCOc1ccc(NC(=O)Cn2sc3nc(C)cc(C)c3c2=O)cc1", "outcome": "inactive"}
{"smiles": "CCOc1ccc(NC(=O)c2c(NC(=O)CN3CCN(C)CC3)sc3c2CCC3)cc1", "outcome": "inactive"}
{"smiles": "CC(C)CC1c2[nH]c3ccccc3c2CCN1CCCn1cccn1", "note": "(centres undefined)", "outcome": "inactive"}
{"smiles": "Nc1ncnn1Cc1ccccc1", "outcome": "inactive"}
{"smiles": "CCOC(=O)C1=NN(C(=O)c2ccc(OC)cc2)C(O)(c2ccc(Cl)cc2)C1", "note": "(centres undefined)", "outcome": "inactive"}
{"smiles": "CCC(=NN=C(CC)c1ccccc1O)c1ccccc1O", "outcome": "inactive"}
{"smiles": "C#CCOc1ccc(C2C3=C(CC(C)(C)CC3=O)N(CC(=O)O)C3=C2C(=O)CC(C)(C)C3)cc1OC", "outcome": "inactive"}
{"smiles": "O=c1c2cccnc2[nH]c(=S)n1CCCN1CCN(c2ccccc2F)CC1", "outcome": "inactive"}
{"smiles": "O=C(NCc1ccccc1)C(=O)Nc1nc(-c2ccccc2)cs1", "outcome": "inactive"}
{"smiles": "Cc1cccc(-n2c(O)c(C=Nc3ccccc3-c3n[nH]c(=S)[nH]c3=O)c3ccccc3c2=O)n1", "outcome": "inactive"}
{"smiles": "O=C(CNC(=O)C1COc2ccccc2O1)N/N=C\\c1ccc(Cl)cc1", "note": "(centres undefined)", "outcome": "inactive"}
{"smiles": "Nc1ccc(C(=O)OCCCc2nc3cc4ccccc4cc3[nH]2)cc1", "outcome": "inactive"}
{"smiles": "CN(C)CCNc1nc2sc3c(c2c(=O)n1-c1ccccc1)CCCCC3", "outcome": "inactive"}
{"smiles": "Cc1ccc(-c2cc(-c3ccco3)c3c(N)c(C(=O)NN)oc3n2)cc1", "outcome": "inactive"}
{"smiles": "CCn1ncc(CN2CCC(C(=O)Nc3cccc(-c4cccc(F)c4)c3)CC2)c1C", "outcome": "inactive"}
{"smiles": "Cc1cccc(-c2ccc(NC(=O)C3CCN(CC4CC4)CC3)cc2)c1", "outcome": "inactive"}
{"smiles": "Cc1cccn2c(=O)c3cc(C#N)c(=NC(=O)c4cccs4)n(CC(C)C)c3nc12", "outcome": "inactive"}
{"smiles": "COCCNC(=S)NCc1ccc2[nH]c3c(c2c1)CCCC3", "outcome": "inactive"}
{"smiles": "Cc1cc2nc3c(=O)[nH]c(=S)[nH]c3nc2cc1NC(=O)C(F)(F)F", "outcome": "inactive"}
{"smiles": "Cc1cccnc1CN1CCN(Cc2nc(C(c3ccccc3)c3ccccc3)no2)CC1", "outcome": "inactive"}
{"smiles": "CN1CCc2nc(SCc3cccc(Br)c3)c(C#N)cc2C1", "outcome": "inactive"}
{"smiles": "COc1ccc2sc(N(CCCN(C)C)C(=O)c3ccc(S(=O)(=O)N(C)C4CCCCC4)cc3)nc2c1", "outcome": "inactive"}
{"smiles": "COc1ccc2sc(N(CCCN(C)C)C(=O)c3ccc(S(=O)(=O)N(C)Cc4ccccc4)cc3)nc2c1", "outcome": "inactive"}
{"smiles": "O=C(NNC(=O)c1cc2cc(OC(F)(F)F)ccc2[nH]1)c1ccc(Cl)cc1", "outcome": "inactive"}
{"smiles": "NNC(=O)c1n[nH]c(=O)c2ccccc12", "outcome": "inactive"}
{"smiles": "Cc1cccc(CS(=O)(=O)c2ncc(Cl)c(C(=O)NCc3ccccc3)n2)c1", "outcome": "inactive"}
{"smiles": "Cc1nc(-c2ccccn2)sc1C(=O)Nc1ccc(Cl)c(Cl)c1", "outcome": "inactive"}
{"smiles": "CCOc1ccc(N2C(=O)CC(Sc3nc4ccc(OCC)cc4s3)C2=O)cc1", "note": "(centres undefined)", "outcome": "inactive"}
{"smiles": "CCOc1ccc(Cn2c(=O)sc3ccccc32)cc1", "outcome": "inactive"}
{"smiles": "Cc1ccc2nc(-c3ccc(NC(=S)NCC(C)(C)CN(C)C)cc3)sc2c1", "outcome": "inactive"}
{"smiles": "CC12CCC(C(=NO)C1=O)C2(C)C", "note": "(centres undefined)", "outcome": "inactive"}
{"smiles": "O=[N+]([O-])c1ccc(CNC2CCCc3ccccc32)cc1", "note": "(centres undefined)", "outcome": "inactive"}
{"smiles": "COCCCNCCCCOc1ccc(OCc2ccccc2)cc1", "outcome": "inactive"}
{"smiles": "CN(C)c1ccc(P(=O)(OCc2ccccc2)C(O)c2ccccc2)cc1", "note": "(centres undefined)", "outcome": "inactive"}
{"smiles": "CC(Oc1ccccc1F)C(=O)Nc1ccc2ccccc2c1", "note": "(centres undefined)", "outcome": "inactive"}
{"smiles": "CC(Oc1ccc(F)cc1)C(=O)Nc1ccc2ccccc2c1", "note": "(centres undefined)", "outcome": "inactive"}
{"smiles": "CCOc1ccccc1Nc1nnc(SC(C)C(=O)Nc2nc(-c3ccccc3)cs2)s1", "note": "(centres undefined)", "outcome": "inactive"}
{"smiles": "Cc1cc(C(=O)OC(C)C(=O)Nc2nc(-c3ccccc3)cs2)c(C)o1", "note": "(centres undefined)", "outcome": "inactive"}
{"smiles": "Cc1cccc(-n2nc([N+](=O)[O-])c(=NC3CCN(Cc4ccccc4)CC3)n2O)c1", "outcome": "inactive"}
{"smiles": "Cc1ccc(C)c(NC(=S)NCCN(C2CCCCC2)C2CCCC2)c1", "outcome": "inactive"}
{"smiles": "CCOc1ccc(-n2c(=O)c3sccc3n(Cc3cccc([N+](=O)[O-])c3)c2=O)cc1", "outcome": "inactive"}
{"smiles": "Cc1ccc(C(=O)C[n+]2ccccc2C)cc1[N+](=O)[O-]", "outcome": "inactive"}
{"smiles": "COC(=O)Cn1c(=O)c(C(=O)CCl)c(N)n(Cc2ccccc2)c1=O", "outcome": "inactive"}
{"smiles": "Cc1nn(C(C)C(=O)Nc2ccccc2Cl)c(=O)c2nn(-c3ccccc3)c(C)c12", "note": "(centres undefined)", "outcome": "inactive"}
{"smiles": "Cc1ccc(S(=O)(=O)N2C[C@@H](C)[C@]3(C2)[C@H](O)[C@H](OC(=O)Nc2cccs2)C[C@H]2C(=O)N(c4ccccc4)C(=O)[C@H]23)cc1", "outcome": "inactive"}
{"smiles": "COc1ccc(/C=C2\\CCCC3C2=NN(C(=O)CSc2n[nH]c(N)n2)C3c2ccc(OC)cc2)cc1", "note": "(centres undefined)", "outcome": "inactive"}
{"smiles": "Cc1ccc2[nH]c(CN3CCC(CO)(CC4CCCCO4)CC3)c(C)c2c1", "note": "(centres undefined)", "outcome": "inactive"}
{"smiles": "COc1cc(C(=O)O/N=C2/C=CC(=O)C(C)=C2C)cc(OC)c1OC", "outcome": "inactive"}
{"smiles": "CC[C@@H](O)C[C@H]1CCC[C@@]2(C[C@@H]3OC(=O)/C=C/[C@@](C)(O)[C@@H](O)[C@H](C)[C@@H](O)[C@H](OC4CCC(N(C)C)C(C)O4)[C@@H](O)[C@](C)(O)CCCCC/C=C/[C@@H]4CC(C)(C)O[C@@]4(O)C[C@H](O2)[C@H]3C)O1", "note": "(some centres undefined)", "outcome": "inactive"}
{"smiles": "O=C(Cc1cccc2ccccc12)Nc1ccc(Br)cc1C(=O)O", "outcome": "inactive"}
{"smiles": "COc1ccccc1NC(=O)c1cc2ccccc2o/c1=N\\O", "outcome": "inactive"}
{"smiles": "CCOC(=O)N1CCN(C(=O)CNC2CCCCCCC2)CC1", "outcome": "inactive"}
{"smiles": "COc1ccc(/C=C/C(=O)NC(=S)N2CCN(c3ccccc3OC)CC2)cc1", "outcome": "inactive"}
{"smiles": "C=CCN=c1scc(-c2ccccc2)n1/N=C/c1ccccn1", "outcome": "inactive"}
{"smiles": "N#C/C(=C/c1ccc(-c2ccc([N+](=O)[O-])cc2)o1)c1nnc(N2CCOCC2)n1-c1ccccc1", "outcome": "inactive"}
{"smiles": "O=C(O)c1ccccc1NC(=O)c1ccccc1Nc1ccccc1", "outcome": "inactive"}
{"smiles": "Cc1cccc2c(=O)n(C(=O)c3ccccc3)c(N)nc12", "outcome": "inactive"}
{"smiles": "Cc1ccc2c(c1)c1c3n2CCN(CC(O)CNC(C)C)C3CCC1", "note": "(centres undefined)", "outcome": "inactive"}
